# Measurements as given in PubChem BioAssay (NCATS).
# Inconclusive results are not listed. Where a call stands in place of a potency, no number is given. Active and inactive are the calls of the source. Unless noted, calls follow the shape of the dose curve; as a rule, active = well fitted curve in the direction sought with a large enough effect; inconclusive = small, poorly fitted or top-dose-only effect, or another doubt; inactive = no such curve, though single readings can be large; an effect the other way counts as inactive or inconclusive.
# Tests used:
# [1] = Cell Viability - H-4-II-E (AID 543);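 also: cells exposed to compound for 40 hours; nearly all actives have a fitted effect of over 35% in size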
# How it was run: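 Cells seeded at 1500 per well and rested 5 hr; compounds added; 40 hr incubation at 37 °C; CellTiter-Glo added, 20 min at room temperature; luminescence read. Hill-equation fits gave AC50.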
# [2] = Cell Viability - SH-SY5Y (AID 544); settings: SH-SY5Y neuroblastoma cell viability; viability change, negative = cytotoxic: at 92.2 µM (top of the series);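 also: cells exposed to compound for 40 hours; nearly all actives have a fitted effect of over 55% in size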
# How it was run: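 Cells were plated at 1500 per well and allowed 5 hr at 37 °C. Compounds were added across a concentration range and incubated 40 hr at 37 °C. CellTiter-Glo was added for 20 min at room temperature before luminescence reading.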
# [3] = Cell Viability - Renal Proximal Tubule (AID 545);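 also: cells exposed to compound for 40 hours; nearly all actives have a fitted effect of over 40% in size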
# How it was run: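 Rat kidney proximal tubule cells, freshly isolated; 1000 cells/well, 5 hr settle, compound 40 hr 37 °C. CellTiter-Glo 20 min RT, luminescence read. AC50 by standard Hill fit.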
# [4] = Cellular Toxicity (caspase-3) Hek293 (AID 664); settings: HEK293 caspase-3 activation, DMSO = 0%, 100 µM tamoxifen = 100%; at 92.2 µM (top of the series);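 also: cells exposed to compound for 16 h at 37 °C before readout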
# How it was run: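 qHTS, HEK293 (human embryonic kidney), 16 h cpd exposure in complete medium. Caspase-3/7 activation = luminescence increase; normalized to DMSO/100 uM tamoxifen; Hill-fit AC50.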
# [5] = Cell Viability - LYMP2-003 (AID 965);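 also: cells exposed to compounds for 24 h before reading; nearly all actives have a fitted effect of over 50% in size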
# How it was run: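 CellTiter-Glo luminescence (cellular ATP) after 24 h compound exposure at 37 C in complete medium; 2500 cells/well, 5 h settling beforehand. Concentration-response fitted to standard Hill equation for AC50. Tetraoctylammonium bromide served as positive control.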
# [6] = Cell Viability - LYMP2-009 (AID 968); also: nearly all actives have a fitted effect of over 55% in size
# [7] = Cell Viability - LYMP2-013 (AID 970); also: nearly all actives have a fitted effect of over 55% in size
# How it was run: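 Cytotoxicity is scored as a concentration-dependent drop in intracellular ATP in human lymphoblastoid cells after 24 hr compound exposure at 37 C. ATP is quantified by luciferase luminescence, and AC50 values come from Hill-equation modeling.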
# [8] = Cell Viability - LYMP2-019 (AID 973); also: nearly all actives have a fitted effect of over 55% in size
# How it was run: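 Cytotoxicity is scored as a concentration-dependent drop in cellular ATP after cells (2500/well) receive compound for 24 hr at 37 C. Tetraoctylammonium bromide serves as positive control.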
# [9] = Cell Viability - LYMP2-025 (AID 976)
# How it was run: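 Acute cytotoxicity is scored as a concentration-dependent fall in intracellular ATP, measured by luciferase luminescence, in human lymphoblastoid LYMP2-025 cells exposed to compound for 24 hours at 37 C. AC50 values come from standard Hill fits.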
# [10] = Cell Viability - LYMP2-002 (AID 977)
# How it was run: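 In this qHTS viability screen, 2500 human lymphoblastoid cells per well receive compound for 24 hr at 37 C, and luciferase-based ATP luminescence gives the viability signal. Tetraoctylammonium bromide serves as positive control.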
# [11] = Cell Viability - LYMP2-006 (AID 978); also: nearly all actives have a fitted effect of over 60% in size
# How it was run: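 qHTS, 1536-well; 2500 cells/well, 5 hr 37 C; cpd 24 hr 37 C; CellTiter-Glo 30 min RT; luminescence. Tetraoctylammonium bromide pos. ctrl. AC50 via Hill eqn.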
# [12] = Cell Viability - LYMP2-008 (AID 980); also: nearly all actives have a fitted effect of over 60% in size; also: potency is read from the fitted curve at half-maximal effect
# How it was run: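 Cells seeded at 2500/well and rested 5 hr at 37 C; compounds added over a concentration range and incubated 24 hr at 37 C; CellTiter-Glo added, 30 min at room temperature; luminescence read and AC50 fitted with Hill model.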
# [13] = Cell Viability - LYMP2-012 (AID 982)
# [14] = Cell Viability - LYMP2-020 (AID 986); also: nearly all actives have a fitted effect of over 55% in size
# How it was run: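 Seed 2500 cells per well and incubate 5 hr at 37 C. Add compounds at a concentration series and incubate 24 hr at 37 C. Add CellTiter-Glo, wait 30 min at RT, read luminescence, and fit a Hill curve for AC50.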
# [15] = Cell Viability - LYMP2-022 (AID 987); also: nearly all actives have a fitted effect of over 55% in size
# How it was run: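 Cells were seeded at 2500 per well, rested 5 hr at 37 C, and treated with titrated compounds for 24 hr at 37 C. Cellular ATP was then quantified by luciferase luminescence, and AC50 values were derived from Hill-modelled concentration-response curves.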
# [16] = Cell Viability - LYMP2-026 (AID 989); also: nearly all actives have a fitted effect of over 50% in size
# How it was run: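 Cells are seeded at 2500 per well and held 5 hr at 37 C. Compounds are added in concentration series for 24 hr, then CellTiter-Glo reagent is applied and luminescence read.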
# [17] = Cell Viability - LYMP1-002 - Assay at 40 hr (AID 994); also: nearly all actives have a fitted effect of over 60% in size
# How it was run: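 Cells are plated at 2500 per well and rested 5 hr at 37 C. Compounds are added and incubated 40 hr at 37 C. CellTiter-Glo reagent is added for 30 min at room temperature before luminescence is read.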
# [18] = qHTS assay for small molecule agonists of retinoid X receptor alpha signaling (AID 588544; calls by dose curve); settings: HEK293T RXRa-UAS-bla, beta-lactamase reporter, 18 h; 530 nm emission
# [19] = target: Retinoic acid receptor RXR-alpha (Homo sapiens) (UniProt P19793); assay: as above
# [20] = target: Tumor necrosis factor (Homo sapiens) (UniProt P01375); assay: qHTS assay to identify small molecules that stimulate Tumor Necrosis Factor-alpha (TNF-alpha) secretion (AID 651757; active = well fitted curve in the direction sought with a large enough effect in the signal ratio; the % refers to the signal ratio)
# How it was run: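 Human monocytic THP-1 cells are plated, treated with compound and held at 37 C for 17 hrs. Labeled anti-TNF-alpha antibody mixture is then added; after 3 hr at room temperature, TR-FRET signal reports secreted TNF-alpha.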
# Chain of Retinoic acid receptor RXR-alpha (Homo sapiens) (P19793 whole entry, looked up): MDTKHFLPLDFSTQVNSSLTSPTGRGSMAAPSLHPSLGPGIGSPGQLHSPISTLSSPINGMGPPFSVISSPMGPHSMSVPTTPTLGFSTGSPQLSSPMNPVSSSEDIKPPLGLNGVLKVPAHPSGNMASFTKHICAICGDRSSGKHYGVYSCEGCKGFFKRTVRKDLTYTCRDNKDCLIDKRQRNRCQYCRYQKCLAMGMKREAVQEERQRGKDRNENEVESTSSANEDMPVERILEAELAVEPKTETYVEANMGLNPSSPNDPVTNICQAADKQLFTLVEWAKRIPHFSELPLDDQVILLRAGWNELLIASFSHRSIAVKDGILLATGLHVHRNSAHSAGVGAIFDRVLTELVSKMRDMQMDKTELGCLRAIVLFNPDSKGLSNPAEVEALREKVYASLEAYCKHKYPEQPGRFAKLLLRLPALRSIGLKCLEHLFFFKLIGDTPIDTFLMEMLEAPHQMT
# Chain of Tumor necrosis factor (Homo sapiens) (P01375 whole entry, looked up): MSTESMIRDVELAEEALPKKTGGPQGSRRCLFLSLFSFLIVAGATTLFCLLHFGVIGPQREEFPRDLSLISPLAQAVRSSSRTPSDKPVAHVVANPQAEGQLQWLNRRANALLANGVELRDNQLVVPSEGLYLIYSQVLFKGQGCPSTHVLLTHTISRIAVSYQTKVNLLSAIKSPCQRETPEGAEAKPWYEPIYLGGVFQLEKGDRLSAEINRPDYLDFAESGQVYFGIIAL
Compound,Potency [1],Potency [2],outcome [3],caspase-3 activation [4],Potency [5],Potency [6],Potency [7],Potency [8],Potency [9],Potency [10],Potency [11],Potency [12],Potency [13],Potency [14],Potency [15],Potency [16],Potency [17],max response [18],outcome [19],outcome [20]
ClC(Cl)c1ccccc1,inactive,inactive,inactive,0.485% (inactive),inactive,inactive,inactive,inactive,inactive,inactive,inactive,inactive,inactive,inactive,inactive,inactive,inactive,1.37%,inactive,inactive
Cc1cccc(C)c1N,inactive,inactive,inactive,0.142% (inactive),inactive,inactive,inactive,inactive,inactive,inactive,inactive,inactive,inactive,inactive,inactive,inactive,inactive,-2.21%,inactive,inactive
Oc1cccc(Cl)c1,inactive,inactive,inactive,-0.037% (inactive),inactive,inactive,inactive,inactive,inactive,inactive,inactive,inactive,inactive,inactive,inactive,inactive,inactive,-0.644%,inactive,inactive
ClCc1ccccc1,inactive,inactive,inactive,1.06% (inactive),inactive,inactive,inactive,inactive,inactive,inactive,inactive,inactive,inactive,inactive,inactive,inactive,inactive,-0.901%,inactive,inactive
Cc1cc(Cl)ccc1O,inactive,inactive,inactive,0.112% (inactive),inactive,inactive,inactive,inactive,inactive,inactive,inactive,inactive,inactive,inactive,inactive,inactive,inactive,-4.59%,inactive,inactive
Nc1cccc(Cl)c1,inactive,inactive,inactive,5.51% (inactive),inactive,inactive,inactive,inactive,inactive,inactive,inactive,inactive,inactive,inactive,inactive,inactive,inactive,4.67%,inactive,inactive
Nc1cccc2ccccc12,inactive,inactive,inactive,156% (active),inactive,,,,inactive,inactive,,39.8 µM (active),inactive,inactive,,inactive,inactive,,,inactive
O=C(Cl)c1ccccc1F,inactive,inactive,inactive,1.06% (inactive),inactive,inactive,inactive,inactive,inactive,inactive,inactive,inactive,inactive,inactive,inactive,inactive,inactive,6.73%,inactive,inactive
CCCCCCCCCCCOC(=O)c1ccccc1C(=O)OCCCCCCCCCCC,inactive,inactive,inactive,,inactive,inactive,inactive,inactive,inactive,inactive,inactive,inactive,inactive,inactive,inactive,inactive,inactive,-1.51%,inactive,inactive
Cc1coc2c1CCC(C)C2 (configuration not stated),inactive,inactive,inactive,0.975% (inactive),inactive,inactive,inactive,inactive,inactive,inactive,inactive,inactive,inactive,inactive,inactive,inactive,inactive,-8.64%,inactive,inactive
ClCCCCl,inactive,inactive,inactive,-1.63% (inactive),inactive,inactive,inactive,inactive,inactive,inactive,inactive,inactive,inactive,inactive,inactive,inactive,inactive,1.73%,inactive,inactive
C[N+](=O)[O-],inactive,inactive,inactive,-0.684% (inactive),inactive,inactive,inactive,inactive,inactive,inactive,inactive,inactive,inactive,inactive,inactive,inactive,inactive,-4.73%,inactive,inactive
CC1CC(=O)O1 (configuration not stated),inactive,inactive,inactive,-0.671% (inactive),inactive,inactive,inactive,inactive,inactive,inactive,inactive,inactive,inactive,inactive,inactive,inactive,inactive,-12.1%,inactive,inactive
CC(C)OC(=O)Cc1ccccc1,inactive,inactive,inactive,0.719% (inactive),inactive,inactive,inactive,inactive,inactive,inactive,inactive,inactive,inactive,inactive,inactive,inactive,inactive,1.88%,inactive,inactive
Nc1ccc(-c2ccccc2)cc1,inactive,inactive,inactive,1.62% (inactive),inactive,inactive,inactive,inactive,inactive,inactive,inactive,inactive,inactive,inactive,inactive,inactive,inactive,9.85%,inactive,inactive
